Drawing on PubChem BioAssay (NCI), this text covers growth for 20 compounds.

This is part of a sample that, as a whole, favours compounds with a hit. Of some 83,000 tested, about 20% had one in any assay.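 Assay: single dose, 48 h. Readout: percent growth (0 = no net growth; negative = cell death). Active: <10.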 A number with no mark means an inactive call. The source made the active and inactive calls.

Common to all, as to test: NCI-60 one-dose screen, 48 h (100 = growth as untreated, 0 = no growth, -100 = all killed)
For test [1], the system named is T-47D breast. Particulars: 10 µM.
Test [2] has as its system BT-549 breast. Particulars: 10 µM.
The test system of test [3] is MDA-MB-435 melanoma. Particulars: 10 µM.
Test [4] relates to MCF7 breast. Particulars: 10 µM unless noted.
Test [5] relates to HCT-116 colon. Particulars: 10 µM.
The test system of test [6] is KM12 colon. Particulars: 10 µM.
For test [7], the system named is SW-620 colon. Particulars: 10 µM.
Test [8] deals with HCC-2998 colon. Particulars: 10 µM.

On to `O=[N+]([O-])c1ccc(S(=O)(=O)NN=C2CCCCC2)cc1`, for which the growth is 107% in test [1]; 95.5% in test [2]; 114% in test [3]; 102% in test [4]; 97.8% in test [5]; 110% in test [6].
Turning to `O=C1C=C(Nc2ccc([N+](=O)[O-])cc2)c2ccccc2C1=O`, the growth is 20% in test [1]; -1.53% (active) in test [2]; -88.2% (active) in test [3]; 40.4% in test [7]; 26.5% in test [4]; 18% in test [5]. Besides, in test [6], the growth was 32.4%.
With `CCOC(=O)C1=C(C)NC(=O)NC1c1cccs1` (stereo not given), the growth in test [1] was 102%; in test [2], 123%; in test [3] it was 125%; in test [7], 105%; in test [4], 101%; in test [5], 116%. In addition, in test [6], the growth is 109%.
Turning to `Cc1ccc(Cl)cc1NC(=O)N(C)CCO`, the growth in test [1] is 104%; in test [2], 116%; in test [3], 117%; in test [4], 88.7%; in test [5] it was 112%; in test [8] it was 104%. For the same compound, the growth in test [6] is 120%.
Turning to `Cc1cc2ccccc2c(O)c1C#N`, the growth in test [1] was 88.8%; in test [2] it was 97.6%; in test [3], 108%; in test [7], 104%; in test [4], 99.3%; in test [5] it was 105%. In addition, the growth in test [6] is 105%.
`NCC(=O)CCC(=O)O`: the growth in test [1] was 100%; in test [2] it was 110%; in test [3], 108%; in test [7], 108%; in test [5], 114%; in test [8], 97.4%. Moreover, the growth in test [6] was 108%.
`COc1ccc2c(NCCCCCCCCNc3c4ccccc4nc4cc(OC)ccc34)c3ccccc3nc2c1`: the growth in test [1] was -74.6% (active); in test [2], -95.9% (active); in test [3], -100% (active); in test [4], -100% (active); in test [5], -100% (active); in test [8], -100% (active). For the same compound, the growth in test [6] is -100% (active).
As to `CC1NC(=O)NC1CCCCCC(=O)O` (stereo not given), the growth in test [1] is 101%; in test [2], 105%; in test [3] it was 117%; in test [4], 99.8%; in test [5], 105%; in test [6] it was 98.7%.
Turning to `COC(=O)c1cccc(Br)c1`, the growth in test [1] was 111%; in test [2], 107%; in test [3], 94%; in test [4], 116%; in test [5] it was 97.8%; in test [8], 107%. Also, the growth in test [6] is 112%.
As for `CC(C)C1CCCCC1O` (stereo not given), the growth in test [1] is 107%; in test [2], 105%; in test [3], 100%; in test [4], 107%; in test [5], 109%; in test [6], 107%.
For the compound `CCC(C)(C)C1CCC(O)CC1` (stereo not given), the growth in test [1] was 97.5%; in test [2] it was 96.6%; in test [3], 112%; in test [4] it was 104%; in test [5] it was 98.9%; in test [6], 96%.
As for `COc1cc(C(=O)NC(=S)Nc2ccc3ccccc3c2)cc(OC)c1OC`, the growth is 91.2% in test [1]; 121% in test [2]; 74% in test [7]; 93.2% in test [4]; 104% in test [5]; 99.5% in test [8]. For the same compound, the growth in test [6] is 95.5%.
Regarding `NC(=O)N/N=C\c1ccco1`, the growth in test [1] was 107%; in test [2], 94.9%; in test [3] it was 118%; in test [7] it was 107%; in test [5], 101%; in test [8] it was 99.3%. In test [6], the growth was 113%.
Take `Cc1cc(OCCO)cc(C)c1Cl`: the growth is 111% in test [1]; 116% in test [2]; 107% in test [7]; 110% in test [4]; 101% in test [5]; 102% in test [8]. Further, the growth in test [6] is 107%.
For the compound `CC(=O)Oc1ccc(Br)cc1C(=O)O`, the growth is 97.6% in test [1]; 97.7% in test [2]; 104% in test [3]; 107% in test [7]; 94.3% in test [4]; 95.4% in test [5]. In test [6], the growth is 115%.
As to `O=S(=O)(O)c1ccc(O)c2ccccc12`, the growth in test [1] was 99.4%; in test [2], 91.6%; in test [3], 113%; in test [4], 94.3%; in test [5], 98.4%; in test [6], 102%.
As for `CCCC(=O)Nc1ccc2c(c1)CN1C(=O)c3ccccc3C1=N2`, the growth was 101% in test [1]; 107% in test [2]; 106% in test [3]; 96% in test [4]; 102% in test [5]; 85.4% in test [8]. For the same compound, in test [6], the growth is 97.5%.
In the case of `CC1Cc2ccccc2O1` (stereo not given), the growth is 104% in test [1]; 134% in test [2]; 124% in test [3]; 99.6% in test [4]; 112% in test [5]; 86.4% in test [8]. The growth in test [6] was 107%.
For the compound `CC(=O)OC(C(=O)O)c1ccccc1` (stereo not given), the growth was 118% in test [1]; 122% in test [2]; 105% in test [3]; 101% in test [7]; 108% in test [5]; 96.3% in test [8]. Moreover, the growth in test [6] was 106%.
Take `O=C(OCC(O)C1OC(c2ccccc2)OC(COC(=O)c2ccccc2)C1O)c1ccccc1` (stereo not given): the growth was 109% in test [1]; 110% in test [2]; 102% in test [3]; 91.1% in test [4]; 109% in test [5]; 103% in test [8]. Moreover, the growth in test [6] is 111%.
